The values that follow come from PubChem BioAssay (NCI).

Among the test systems are HCT-15 colon; HT29 colon; SNB-75 CNS; SNB-19 CNS; U251 CNS; PC-3 prostate; SK-MEL-5 melanoma; UACC-62 melanoma; LOX IMVI melanoma; SK-MEL-28 melanoma; SK-MEL-2 melanoma; EKVX NSCLC; SN12C renal; UO-31 renal; TK-10 renal; ACHN renal; CAKI-1 renal; CCRF-CEM leukemia; MOLT-4 leukemia.
What all share (experiment): NCI-60 one-dose screen, 48 h (100 = growth as untreated, 0 = no growth, -100 = all killed)
Common to all, as to conditions: 10 µM unless noted

The panel holds about 83,000 compounds, 20% with a hit somewhere; the sample as a whole holds those more often.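 Cell lines were cultured in 96-well plates, exposed to a single compound concentration, and assessed for percent growth 48 hours later.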 Values without a mark were called inactive. The source made the active and inactive calls. How the source made its calls: active means growth percent below 10; inactive means the rest.

Turning to `CSc1nc2sc3cccc(Cl)c3n2c(=N)c1C#N`, the growth is 111% in the assay on HCT-15 colon; 113% in the assay with HT29 colon; 103% in the assay with SNB-75 CNS; 109% with SNB-19 CNS; 95.6% in the assay on U251 CNS; 90.8% in the assay with PC-3 prostate. Moreover, the growth with SK-MEL-5 melanoma is 95.4%; in the assay with UACC-62 melanoma, 90%; with LOX IMVI melanoma, 93.7%; in the assay with SK-MEL-28 melanoma, 115%; in the assay with SK-MEL-2 melanoma, 105%; in the assay on EKVX NSCLC it was 90.1%. The growth in the assay on SN12C renal is 101%; in the assay on UO-31 renal, 68.5%; with TK-10 renal, 123%; in the assay with ACHN renal, 95%; with CAKI-1 renal, 86.8%; with CCRF-CEM leukemia, 86%. In the assay on MOLT-4 leukemia, the growth was 90%.

On to `CCN(CC)CCCC(C)Nc1cc(O)cc2cccnc12` (stereo not drawn), for which the growth with HCT-15 colon is 102%; in the assay on HT29 colon, 44.4%; in the assay with SNB-75 CNS it was 74.9%; in the assay with SNB-19 CNS, 93.8%; in the assay on U251 CNS, 88.2%; in the assay with PC-3 prostate, 86.8%. Also, the growth in the assay on SK-MEL-5 melanoma was 116%; in the assay with UACC-62 melanoma, 94.4%; in the assay with LOX IMVI melanoma, 88.7%; in the assay on SK-MEL-28 melanoma it was 122%; in the assay with SK-MEL-2 melanoma, 135%; with EKVX NSCLC, 106%. Further, the growth with SN12C renal is 85.7%; in the assay on UO-31 renal, 83.4%; with TK-10 renal, 122%; with ACHN renal, 102%; with CAKI-1 renal, 109%; in the assay with CCRF-CEM leukemia, 108%. Also, the growth with MOLT-4 leukemia was 112%.

With `C=C(C)[C@@H]1CC[C@]2(CN)CC[C@]3(C)[C@H](CC[C@@H]4[C@@]5(C)CCCNC(C)(C)[C@@H]5CC[C@]43C)[C@@H]12`, the growth in the assay with HCT-15 colon was -92.4% (active); in the assay with HT29 colon, -85.8% (active); in the assay with SNB-75 CNS it was -27.7% (active); in the assay with SNB-19 CNS, -58.5% (active); in the assay with U251 CNS, -89.7% (active); in the assay on PC-3 prostate it was -10.5% (active). Also, the growth was -9.72% (active) in the assay on SK-MEL-5 melanoma; 29% with UACC-62 melanoma; -98.3% (active) in the assay with LOX IMVI melanoma; -28.3% (active) in the assay with SK-MEL-28 melanoma; 6.75% (active) with SK-MEL-2 melanoma; 6.81% (active) in the assay on EKVX NSCLC. The growth is -25.5% (active) with SN12C renal; 5.31% (active) in the assay with UO-31 renal; -10.6% (active) in the assay on TK-10 renal; -91.8% (active) with ACHN renal; -94.5% (active) in the assay with CAKI-1 renal; -27.4% (active) with CCRF-CEM leukemia. In addition, the growth in the assay on MOLT-4 leukemia is -45.4% (active).

In the case of `O=C(/C=C(/C=C/c1csc2ccccc12)OB(F)F)/C=C/c1csc2ccccc12`, the growth in the assay with HCT-15 colon was 11.4%; in the assay on HT29 colon it was 15.7%; in the assay with SNB-75 CNS, 16.5%; in the assay on SNB-19 CNS, 48.2%; in the assay on U251 CNS, 17.1%; in the assay with PC-3 prostate, 20.3%. For the same compound, the growth with SK-MEL-5 melanoma was 31.5%; in the assay with UACC-62 melanoma, 6.2% (active); in the assay with LOX IMVI melanoma, -3.05% (active); in the assay on SK-MEL-28 melanoma it was 4.8% (active); with SK-MEL-2 melanoma it was 73.1%; with EKVX NSCLC, 23.7%. The growth was -9.88% (active) with SN12C renal; -5.1% (active) in the assay with UO-31 renal; 23.7% with TK-10 renal; 7.13% (active) with ACHN renal; 10.1% in the assay with CAKI-1 renal; -20.5% (active) in the assay with CCRF-CEM leukemia. Further, the growth in the assay on MOLT-4 leukemia was -18.6% (active).

With `CCOC(=O)Oc1c(OC)cc(C(=O)c2ccc(OC)c(OC(=O)CCl)c2OC)cc1OC`, the growth with HCT-15 colon was 16.6%; with HT29 colon, 35.9%; in the assay on SNB-75 CNS it was 36.3%; in the assay with SNB-19 CNS, 22.8%; in the assay with U251 CNS it was 19%; in the assay on PC-3 prostate, 23%. The growth is 34.9% in the assay with SK-MEL-5 melanoma; 30.6% with UACC-62 melanoma; 43.5% in the assay on LOX IMVI melanoma; 47.4% in the assay with SK-MEL-28 melanoma; 8.91% (active) in the assay on SK-MEL-2 melanoma; 70% in the assay with EKVX NSCLC. In addition, the growth in the assay with SN12C renal is 42.4%; in the assay with UO-31 renal it was 46.6%; in the assay on TK-10 renal it was 39.1%; in the assay on ACHN renal, 36%; in the assay on CAKI-1 renal, 30.3%; in the assay on CCRF-CEM leukemia, 15.9%. Besides, the growth with MOLT-4 leukemia is 29.6%.

In the case of `Clc1ccc(-c2ccc(CNCC3CCNCC3)o2)c(-c2ccccc2)c1`, the growth was -76.3% (active) with HCT-15 colon; -78.6% (active) in the assay with HT29 colon; -90.8% (active) in the assay with SNB-75 CNS; -68.1% (active) in the assay on SNB-19 CNS; -88.8% (active) in the assay on U251 CNS; -81.8% (active) with PC-3 prostate. Further, the growth is -99.1% (active) with SK-MEL-5 melanoma; -90.8% (active) in the assay with UACC-62 melanoma; -86.7% (active) in the assay with LOX IMVI melanoma; -90% (active) with SK-MEL-28 melanoma; -75.7% (active) with SK-MEL-2 melanoma; -15% (active) with EKVX NSCLC. In addition, the growth in the assay on SN12C renal is -75.6% (active); in the assay on UO-31 renal, -95.1% (active); with TK-10 renal, -85.3% (active); with ACHN renal it was -96.8% (active); with CAKI-1 renal it was -85.3% (active); with CCRF-CEM leukemia it was -62.7% (active). Moreover, in the assay on MOLT-4 leukemia, the growth is -62.7% (active).

For `O=[N+]([O-])CC(c1ccccc1)c1c[nH]c2ccccc12` (stereo not drawn), the growth in the assay on HCT-15 colon is 26.5%; in the assay with HT29 colon, 12.5%; in the assay with SNB-75 CNS it was 27.2%; with SNB-19 CNS, 58%; in the assay on U251 CNS it was 35.7%; in the assay on PC-3 prostate it was 86.1%. The growth with SK-MEL-5 melanoma was 50.9%; in the assay on UACC-62 melanoma, 35%; with LOX IMVI melanoma it was 45.5%; with SK-MEL-28 melanoma, 59.9%; in the assay on SK-MEL-2 melanoma, 22.8%; in the assay on EKVX NSCLC, 67%. Further, the growth with SN12C renal was 52.8%; in the assay with UO-31 renal it was 67.3%; in the assay on TK-10 renal, 69.7%; with ACHN renal it was 71.1%; in the assay with CAKI-1 renal it was 42%; in the assay with CCRF-CEM leukemia, 46.9%. Also, in the assay with MOLT-4 leukemia, the growth is 27.4%.
